Test results from PubChem BioAssay AID1159580 (chemical genetic matrix, 2015).
Screen size: about 5,500 compounds; about 2,000 (36%) were called active. Not shown: some 18% with an inconclusive outcome. Rule as the data show it: active = normalized growth mostly below about 0.91 (no sharp cut-off); inconclusive = no clear call, values can overlap the other calls; inactive = mostly above about 0.92. Some of the results follow.

Experiment: chemical genetic growth profiling, strain panel (AID 1159580);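 also: tested at 20 µM; growth read once vehicle control cultures reached saturation at 30 °C; 1 = growth at the plate median or of vehicle wells; lower values mean less growth of the strain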
Details: S. cerevisiae deletion strains, growth OD

Measured: normalized growth

CSc1n[nH]c(-c2cc(C(C)(C)C)oc2C)c1C#N
active: locus YHR030C, strain SLT2, hits give low values 0.542 | locus YLR113W, strain HOG1, hits give low values 0.776 | locus YPL256C, strain CLN2, hits give low values 0.814
inactive: locus YAR019C, strain CDC15, hits give low values 0.949 | locus YBL105C, strain PKC1, hits give low values 0.951 | locus YBR135W, strain CKS1, hits give low values 0.952 | locus YBR136W, strain MEC1, hits give low values 0.967 | locus YBR160W, strain CDC28, hits give low values 0.955 | locus YDL017W, strain CDC7, hits give low values 0.953 | locus YDL028C, strain MPS1, hits give low values 0.966 | locus YDL101C, strain DUN1, hits give low values 0.967 | locus YDL108W, strain KIN28, hits give low values 0.937 | locus YDL132W, strain cdc53, hits give low values 0.933 | locus YDL214C, strain PRR2, hits give low values 0.847 | locus YDR052C, strain DBF4, hits give low values 0.964 | locus YDR054C, strain cdc34, hits give low values 0.934 | locus YDR226W, strain ADK1, hits give low values 0.952 | locus YDR477W, strain SNF1, hits give low values 0.835 | locus YER123W, strain YCK3, hits give low values 0.834 | locus YER133W, strain GLC7, hits give low values 0.867 | locus YFL009W, strain cdc4, hits give low values 0.962 | locus YFL029C, strain CAK1, hits give low values 0.928 | locus YFR003C, strain YPI1, hits give low values 0.95 | locus YFR019W, strain FAB1, hits give low values 0.943 | locus YFR028C, strain CDC14, hits give low values 0.979 | locus YGR040W, strain KSS1, hits give low values 0.847 | locus YGR052W, strain FMP48, hits give low values 0.833 | locus YGR092W, strain DBF2, hits give low values 0.78 | locus YHR079C, strain IRE1, hits give low values 0.86 | locus YHR082C, strain KSP1, hits give low values 0.818 | locus YHR205W, strain SCH9, hits give low values 0.908 | locus YIL147C, strain SLN1, hits give low values 0.954 | locus YJL095W, strain BCK1, hits give low values 0.744 | locus YJL128C, strain PBS2, hits give low values 0.894 | locus YJL157C, strain FAR1, hits give low values 0.883 | locus YJR016C, strain ILV3, hits give low values 0.946 | locus YJR066W, strain TOR1 (second series), hits give low values 0.897 | locus YJR066W, strain TOR1, hits give low values 0.789 | locus YKL048C, strain ELM1, hits give low values 0.949 | locus YKL067W, strain YNK1, hits give low values 0.846 | locus YKL101W, strain HSL1, hits give low values 0.914 | locus YKL193C, strain SDS22, hits give low values 0.948 | locus YKL203C, strain TOR2, hits give low values 0.908 | locus YLR133W, strain CKI1, hits give low values 0.888 | locus YLR403W, strain SFP1, hits give low values 0.885 | locus YML070W, strain DAK1, hits give low values 0.879 | locus YMR001C, strain CDC5, hits give low values 0.945 | locus YMR205C, strain PFK2 (second series), hits give low values 0.888 | locus YMR277W, strain FCP1, hits give low values 0.938 | locus YNL006W, strain LST8, hits give low values 0.947 | locus YNL020C, strain ARK1, hits give low values 0.892 | locus YNL161W, strain CBK1, hits give low values 0.948 | locus YNL183C, strain NPR1, hits give low values 0.815 | locus YNL207W, strain RIO2, hits give low values 0.937 | locus YNL222W, strain SSU72, hits give low values 0.944 | locus YNL307C, strain MCK1 (second series), hits give low values 0.89 | locus YOL078W, strain AVO1, hits give low values 0.943 | locus YOL136C, strain PFK27, hits give low values 0.906 | locus YOR061W, strain CKA2, hits give low values 0.909 | locus YOR119C, strain RIO1, hits give low values 0.83 | locus YOR231W, strain MKK1, hits give low values 0.847 | locus YOR329C, strain SCD5, hits give low values 0.948 | locus YPL031C, strain PHO85, hits give low values 0.824 | locus YPL153C, strain RAD53, hits give low values 0.819 | locus YPL204W, strain HRR25, hits give low values 0.818 | locus YPL209C, strain IPL1, hits give low values 0.959 | locus YPR025C, strain CCL1, hits give low values 0.948 | locus YPR106W, strain ISR1, hits give low values 0.947 | locus YPR111W, strain DBF20, hits give low values 0.94 | strain NNK1, hits give low values 0.943 | strain TSCII, hits give low values 0.925
